# Abeta rescue – restores growth of yeast expressing A-beta42 peptide | yeast expressing A-beta42, growth rescue, OD600, 48 h; response scale: 0% DMSO, 100% iron-clioquinol control | 410,000 tested, 0.063% active | Potency, µM (highest dose often 46.1 µM), hits mostly activators; note: nearly all actives have a fitted effect of over 55% in size
#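 Yeast A-beta toxicity model in growth medium with pinned compounds, 48 h at 30 C; growth read as absorbance at 600 nm. Normalized to FeCl3/clioquinol equimolar mix (positive) and DMSO (negative).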
# Mito fusion yeast – blocks mitochondrial division or promotes mitochondrial fusion; S. cerevisiae fusion-defective mutant growth rescue, CellTiterGlo 48 h; Potency, µM (doses to about 46.1 µM), for the others: at the top dose growth rescue (activation), actives largely listed as activators; 320,000 tested, 0.23% active; AID 485298; note: % of control where 0% means no effect; nearly all actives have a fitted effect of over 45% in size
#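 S. cerevisiae fusion-defective temperature-sensitive mutants (e.g. fzo1-1, mgm1-5) grown 48 h at 37C in YPEG (ethanol/glycerol non-fermentable) medium with 23 nl compound per well; growth rescue read as CellTiterGlo luminescence.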
# aSyn yeast inh – inhibitors of alpha-synuclein toxicity in yeast | 370,000 tested, 0.14% active | Potency, µM (highest dose often 46.1 µM), inactives show at the highest dose growth rescue (activation), most hits filed as activators | Yeast expressing alpha-synuclein, growth rescue, BacTiter-Glo, 24 h; note: % of control where 0% means no effect; nearly all actives have a fitted effect of over 65% in size
#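 Screening used galactose-induced yeast with toxic alpha-synuclein levels, exposed to compound for 24 hr at 30 deg C. Cell growth, read with BacTiter-Glo luminescence, gave the measured signal.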
# FUS yeast rescue – suppressors of FUS proteinopathy in yeast; AID 1347120; S. cerevisiae FUS-expressing, growth rescue, OD600, 24 h; Potency, µM (series often up to 76.6 µM), usual class: activators; 390,000 tested, 0.24% active;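 note: plate controls were DMSO vehicle for no effect and reference control for full effect; nearly all actives have a fitted effect of over 55% in size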
#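 Cultures pregrown in 2.5% raffinose medium are shifted to minimal medium containing 2% galactose to express toxic FUS. Compounds are tested at several concentrations. After 24hr at 30C, growth is quantified at 600 nm absorbance.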
# TDP-43 yeast inh – inhibitors of TDP-43 toxicity in yeast; TDP-43 expressing yeast growth rescue, BacTiter-Glo, 24 h; Potency, µM (top dose mostly 46.1 µM), for the others: at the highest dose growth rescue (activation), usual class: activators; 410,000 tested, 1.8% active; AID 652104; note: % of control where 0% means no effect; nearly all actives have a fitted effect of over 50% in size
#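 Cell-based yeast growth screen: TDP-43 expression induced in galactose, inoculum OD600=0.02 after raffinose pregrowth to mid-log. Read-out BacTiter-Glo luminescence at 24 hr, 30 deg C; inhibition of toxicity seen as signal increase.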
# Numbers without * were called inactive; i = inactive; ? = inconclusive; / = no result shown; [ ] = dose if it differs, or a comment. Compounds with a hit are over-represented: about 2.2% of the library has one in this group of screens. Calls come from the whole dose curve; as a rule, active = well fitted curve in the direction sought with a large enough effect; inconclusive = small, poorly fitted or top-dose-only effect, or another doubt; inactive = no such curve, though single readings can be large; an effect the other way counts as inactive or inconclusive. Potency is the fitted concentration of half-maximal effect.
SMILES,Abeta rescue,Mito fusion yeast,aSyn yeast inh,FUS yeast rescue,TDP-43 yeast inh
COc1ccc(Cc2nn3c(-c4cc(OC)c(OC)c(OC)c4)nnc3s2)cc1,i,15%,-3%,?,22µM*
CCOc1ccc2nc(N(Cc3cccnc3)C(=O)C3CCCCC3)sc2c1,i,/,/,i,?
Cc1ccc(S(=O)(=O)Nc2ccccc2CNc2ccc(Br)cn2)cc1,i,-23%,0%,/,20µM*
CCOC(=O)[C@]12CCCC=C1N(CCC1=CCCCC1)C(=O)[C@H](CC(=O)NCCc1ccccc1OC)C2,i,/,6%,i,20µM*
CCc1ccc(/C=C2\SC(=S)N(CCCC(=O)N(CCO)c3ccccc3)C2=O)cc1,i,/,20%,22µM*,35µM*
O=C(Cc1ccc(Cl)cc1)NNC(=S)NC(=O)c1cccs1,?,-12%,-28%,i,28µM*
O=C(NCC1CCCO1)C(c1cccs1)N(Cc1cccs1)C(=O)c1ccc(-c2ccccc2)[nH]1 (stereo not drawn),i,16µM*,-4%,35µM*,9%
CCOc1ccc(C2c3c(oc4ccc(C)cc4c3=O)C(=O)N2c2nc(C)c(C)s2)cc1OC (stereo not drawn),i,/,/,i,-2%
Cc1cc(C)c2nc(NC(=O)c3ccc(S(=O)(=O)N4CCCC4)cc3)sc2c1,i,/,1%,i,2%
CC(C)[C@H](NS(=O)(=O)c1ccccc1)C(=O)OCC(=O)Nc1ccccc1Sc1ccccc1,i,22µM*,13%,i,11%
COc1cc(/C=C2/C(=O)ON=C2C)cc(Cl)c1O,?,14%,-10%,i,6%
CCCN1C(=O)C2(c3ccccc31)c1c(oc3ccc(F)cc3c1=O)C(=O)N2CCCOC(C)C (stereo not drawn),i,/,/,i,?
O=C1CSc2ccc(C(=O)Nc3cccc(S(=O)(=O)Nc4ccc(Br)cc4)c3)cc2N1,i,-1%,-7%,7.1µM*,-14%
CC(=O)C1(O)C(C)CC2C3CCC4CC(O)CCC4(C)C3=CCC21C (stereo not drawn),i,10%,12%,i,11%
O=C(c1c(F)c(F)c(F)c(F)c1F)N1CCN(c2cccc(C(F)(F)F)c2)CC1,i,6%,5%,i,16µM*
Cc1ccc(C(=O)N2CCN(S(=O)(=O)c3cc(Br)ccc3Br)CC2)o1,i,6%,-33%,i,20µM*
Cc1ccc2[nH]c3c(c2c1)CCCC3NC(=O)CCl (stereo not drawn),i,0%,16%,i,13%
O=C1C2CC(O)CN2C(=O)N1c1ccccc1 (stereo not drawn),i,4%,3%,i,-2%[9.22 µM]
C=CCn1c(C)cc(C(=O)CSc2nc3ccccc3[nH]2)c1C,i,-5%,19%,i,16%
CCOC(=O)C1CCN(C(=O)CCc2c(C)nc3cc(-c4ccccc4)nn3c2C)CC1,i,1%,2%,i,18µM*
Cc1oc(-c2ccc3c(c2)OCCO3)cc1C(=O)O,i,1%,-50%,/,-48%
Cc1ccc2c(c1)C(c1ccccc1)N(C(=O)c1ccc(S(=O)(=O)N3CCCC3)cc1)CC(=O)N2 (stereo not drawn),i,/,/,25µM*,5%
CC12CCC(=O)N1C(C(=O)Nc1nc(-c3ccc(F)cc3)cs1)CS2 (stereo not drawn),i,0%,2%,i,7%
O=C(Nc1ccc2c(c1)OCO2)c1cc(C2CCCN(C(=O)C3CCCCC3)C2)on1 (stereo not drawn),i,/,3%,i,35µM*
O=S(=O)(c1ccc2c(c1)OCCO2)N1CCN(c2ncnc3sccc23)CC1,i,0%,10%,i,22%
SMILES,Abeta rescue,Mito fusion yeast,aSyn yeast inh,FUS yeast rescue,TDP-43 yeast inh
CCN(Cc1ccc(Cl)s1)C(=O)c1cccc(OCc2c(C)noc2C)c1,i,/,-1%,/,35µM*
O=C(OC12CCCN(C1)/C(=C/c1ccc(Cl)cc1)C2)c1ccco1 (stereo not drawn),/,/,/,i,/
CN(Cc1ccccc1)C(=O)CN1C(=O)NC2(CCCc3sccc32)C1=O (stereo not drawn),i,/,-15%,i,3%
COc1ccc(OC)c(NC(=O)CSc2ccc(-c3ccco3)nn2)c1,i,4%,-7%,i,20µM*
O=C(Nc1cc(C(F)(F)F)ccc1Cl)c1cnn(-c2ccccc2)c1-n1cccc1,i,/,/,i,-18%
Cc1nc(S(=O)(=O)c2ccc(Cl)cc2Cl)nc2c1CCC2,i,-5%,2%,i,-1%
CC(C)c1ccc(O)c(C(=O)c2cnn(-c3ccccc3)c2)c1,i,/,-27%,i,20µM*
Cc1cc(C)nc(SC2c3cccc4cccc(c34)C2NS(=O)(=O)c2ccccc2)n1 (stereo not drawn),i,20µM*,-2%,i,?
CC(C)c1nnc(NC(=O)c2nc(SCc3ccc(F)cc3)ncc2Cl)s1,i,/,/,8.9µM*,12%
CC(=O)Oc1ccc2c(=O)oc(-c3ccccc3C)nc2c1,i,1%,-1%,i,14µM*
Cc1cc(C)nc(Nc2cccc(C(F)(F)F)c2)n1,i,-1%,-13%,i,?
O=C(COc1ccccc1)NCC1COc2ccccc2O1 (stereo not drawn),i,-4%,8%,i,9%
Cc1ccc2c(c1)-c1c(cnn1CC(=O)NCCc1ccc(Cl)cc1)CO2,/,/,/,i,/
CSc1nnc2c(n1)c(C)nn2-c1cccc(C)c1,i,0%,-9%,i,13µM*
Cc1cccc(NC(=O)CSCC(=O)N(C)Cc2ccc(Cl)c(Cl)c2)c1,i,?,14%,i,25µM*
Cc1sc2nc(-c3ccccc3)[nH]c(=O)c2c1-c1ccccc1,/,-1%,/,/,/
Cc1cccc(Cn2c(-c3cccs3)nc3ccccc32)c1,i,/,-31%,i,19%
Cc1cc(OCC(=O)NNC(=O)c2cnccn2)cc(C)c1Cl,?,-1%,18µM*,i,?
CCCCCOc1c(Cl)cc(C(=O)N(Cc2ccc(C)o2)C2CCS(=O)(=O)C2)cc1Cl (stereo not drawn),i,/,/,35µM*,5%
CC(=O)c1cc(-c2ccc(F)cc2)n(CC(=O)Nc2cc(C)cc(C)c2)c1C,i,/,/,i,15%
O=C1CC(c2cccc([N+](=O)[O-])c2)c2c(ccc3ccccc23)N1 (stereo not drawn),i,7%,4%,i,-8%
O=C(c1cc(-c2cccc(Cl)c2)nc2ccccc12)N1CCN(c2ccccn2)CC1,i,8%,8%,i,4%
CC(=O)Nc1ccc(NC(=S)NC(=O)/C=C/c2ccco2)cc1,i,-4%,-4%,?,-22%[1.82 µM]
COc1cccc(/C=C/c2cnc3ccccc3n2)c1OC,/,/,-15%,/,/
Cn1ccc2c(OCC(=O)NCc3ccc(F)cc3)cccc2c1=O,i,/,/,i,?
O=C(C(=Cc1ccc(F)cc1)C(=O)c1ccccc1)c1ccccc1,i,/,?,i,3.5µM*
COc1ccc(/C=C/C(=O)OCCNC(=O)c2ccncc2)cc1OC,?,-4%,4%,i,13%

# Assay outcomes as filed in PubChem.
